# NS1 function inh = influenza NS1 inhibition. Potency, µM (highest dose often 46.1 µM), for the others: at the highest dose activity, positive = more growth. actives 0.4% (n = 270,000); calls by dose curve; also: actives are rising curves; nearly all actives have a fitted effect of over 50% in size
#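 Recovery from NS1-induced slow growth read by OD600 in budding yeast switched to galactose assay medium (pH 6.0, -URA) at 1:100 dilution. Compound 23 nl per well; the matching strain lacking NS1 serves as control.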
# AMA1 RON2 block = inhibitors of Plasmodium falciparum AMA1-RON2 interaction. AlphaScreen AMA1-biotinylated RON2 peptide binding. Potency, µM (titrated, usually from 58.2 µM), without a hit: at the top dose activity change, negative = inhibition, actives largely listed as inhibitors. actives 0.2% (n = 360,000). AID 720542;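 also: 0% = vehicle wells and -100% = peptide control; nearly all actives have a fitted effect of over 45% in size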
#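 AMA1 (3D7) with his tag at 25 nM final met compounds first, then biotinylated RON2 peptide at 25 nM; detection used donor plus acceptor beads, 10 µg/mL apiece, read by AlphaScreen after 30 min at room temperature.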
# Sm TGR block = S. mansoni TGR enzyme inhibition; actives 3% (n = 360,000); purified TGR, DTNB reduction, TNB absorbance 405 nm; Q962Y6; Potency, µM (series often up to 114 µM), for the others: top-dose activity change, negative = inhibition, hits mostly inhibitors; AID 485364; also: % is scaled to controls: 0 for no effect and ±100 for the full control effect; nearly all actives have a fitted effect of over 60% in size
#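 TGR 20 nM + NADPH 100 uM (dispensed conc.), cpd preinc 15 min RT; start with NADPH (500 uM addition) then DTNB (15 mM addition). Kinetic TNB absorbance, 405 nm filter. Four-parameter Hill fit across titration.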
# Pf growth 96h = inhibits malaria parasite growth, 96 h; P. falciparum luciferase reporter growth, 96 h; actives 6.9% (n = 320,000); Potency, µM (titrated, usually from 28.7 µM), without a hit: top-dose activity change, negative = inhibition, actives largely listed as inhibitors; AID 504834; also: % is scaled to controls: 0 for no effect and ±100 for the full control effect
#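 Infected RBCs, 2% Hct / 0.05% parasitemia final; luciferase-reporter P. falciparum; cpd 96 h, 37 C, 5% CO2; luciferase detection reagent; luminescence.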
# Pf growth 48h = P. falciparum growth inhibition at 48 hours (one generation); actives 5.9% (n = 310,000); P. falciparum luciferase growth in erythrocytes, 48 h; Potency, µM (doses to about 28.7 µM), for inactives: top-dose activity change, negative = inhibition, most hits filed as inhibitors; AID 504832; also: % is scaled to controls: 0 for no effect and ±100 for the full control effect
#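 Here the parasites carry a stable luciferase gene and grow inside erythrocytes in Albumax-based RPMI medium with compound for one erythrocytic cycle. Activity is scored as loss of luminescent signal.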
# * = called active by the depositor; ? = inconclusive; nt = not tested or not shown; [ ] = dose if it differs, or a comment. Sampled rows, rich in hits. Any-hit rate of the full collection: about 11%. Unless noted, calls follow the shape of the dose curve; as a rule, active = well fitted curve in the direction sought with a large enough effect; inconclusive = small, poorly fitted or top-dose-only effect, or another doubt; inactive = no such curve, though single readings can be large; an effect the other way counts as inactive or inconclusive. Potency is read from the fitted curve at half-maximal effect.
SMILES,NS1 function inh,AMA1 RON2 block,Sm TGR block,Pf growth 96h,Pf growth 48h
O=C1CC(N2CCN(c3ccccc3)CC2)C(=O)N1c1ccc2c(c1)OCO2 (stereo not given),5%,2%,-16%,380%,16%
CCOc1ccc(C(=O)CC(=O)C(=O)NCCc2ccc(OC)c(OC)c2)cc1,20%,28%,-32%,227%,13µM*
CCOc1ccc(C(=O)OCC(=O)N2CCOCC2)cc1OCC,-11%,-4%,-1%,20%,33%
CCCCNC(=O)CC(C(=O)N1CCc2ccccc21)n1ccnc1 (stereo not given),7%,6%,3%,21%,nt
Cc1ccc(S(=O)(=O)n2nc(OC(=O)c3cccc(F)c3)cc2N)cc1,-3%,-17%,13µM*,-24%,13%
Cc1cccc(C(=O)NC2=NCCS2)c1,-1%,8%,9%,29%,146%
COc1cc(CNc2ccc3[nH]c(=O)[nH]c3c2)ccc1OCc1ccccc1F,7%,-9%,0%,348%,-5%
CC(Oc1cccnc1[N+](=O)[O-])C(=O)N1CCc2ccccc21 (stereo not given),nt,2%,nt,nt,nt
CCCCOC(=O)c1ccc(NC(=S)NC(=O)c2ccco2)cc1,10%,23%,?,12µM*,?
CCc1nc2c(OCc3ccccc3C)cccn2c1N(C)C(=O)C(C)C,nt,0%,nt,nt,nt
Cn1c(-c2ccc(N)cc2)nc2ccccc21,-2%,-4%,2%,322%,61%
CC(=O)N1CCc2cc(N=NC3=C(O)CC(C)(C)CC3=O)ccc21,nt,-1%,-2%,32%,?
O=c1[nH][nH]cc1C=Nc1cc(Cl)ccc1O,-3%,39%,-27%,6.6µM*,?
CC(C)COc1ccc(CN=C(N)N=C(N)N)cc1Cl,-9%,75%,-5%,?,2.9µM*
COc1ccc(-c2noc(N3CCC(C(=O)Nc4ccccc4OC)CC3)n2)cc1,6%,-3%,10%,3%,?
CS(=O)(=O)N1N=C(c2cccs2)CC1c1ccccc1O (stereo not given),2%,-5%,19%,7%,-16%
COc1ccc(CNC(=O)C(C)n2nc(C)c3c(C)n(-c4ccc(C)cc4)nc3c2=O)cc1 (stereo not given),-2%,14%,0%,-2%,13µM*
O=C(NNc1nc(-c2ccccc2)cs1)c1ccccc1,22%,27%,-10%,2.3µM*,?
COc1ccc(C(OCC(O)CNCCc2ccccc2)c2ccc(OC)cc2)cc1 (stereo not given),-5%,-11%,-17%,4.1µM*,9.3µM*
O=C1/C(=C/c2cccc(F)c2)SC(=S)N1NS(=O)(=O)c1ccccc1,-64%,34%,-1%,68%,12%
Cn1nnc(NC(=S)NC(=O)c2cccc3ccccc23)n1,-50%,68%,-23%,13µM*,?
Cc1ccc2c(Cl)cc(Cl)c(OCC(=O)N3CCOCC3)c2n1,nt,-8%,-18%,?,?
CCN(CC)S(=O)(=O)c1cccc(C(=O)NC2CCCCC2)c1,-5%,2%,4%,1.7µM*,19%
Cc1nc2cc(-c3cccc(F)c3)nn2c(N2CCOCC2)c1C,-3%,nt,nt,nt,nt
CN(Cc1ccccc1)c1ncnc2c1nc1n2CCCC1,nt,nt,-1%,nt,nt
SMILES,NS1 function inh,AMA1 RON2 block,Sm TGR block,Pf growth 96h,Pf growth 48h
COC(=O)Cc1cc(=O)[nH]c(/N=C(\N)Nc2cccc(C)c2)n1,6%,62%,12%,12µM*,19%
CCc1ccccc1NC(=O)Cn1c(=O)n(CCc2ccccc2)c(=O)c2sc3ccccc3c21,nt,nt,-5%,nt,nt
CC(=O)Nc1ccc(S(=O)(=O)Nn2cnnc2)cc1,nt,9%,-1%,4%,12%
COc1ccc(Cl)cc1NC(=O)Cc1c(F)cccc1Cl,5%,11%,-8%,5.9µM*,?
CC(=O)Cc1nsc(NC(=O)c2ccc(Br)o2)n1,-4%,8%,-23%,?,27%
O=C(CNc1ccccc1)N/N=C/c1ccc([N+](=O)[O-])o1,-4%,5%,?,2.6µM*,3.7µM*
O=C(COc1ccccc1Cl)Nc1ccc(C(=O)O)cc1NC(=O)COc1ccccc1Cl,12%,-24%,4%,6.6µM*,1%
NC(=O)c1ccnc2c(O)cccc12,nt,nt,1%,12µM*,?
CCn1c(CCNC(=O)c2ccc(OC)c(OC)c2)nc2ccccc21,-3%,-5%,0%,?,-29%
CN(Cc1cnccn1)Cc1c(C(=O)N2CCc3ccccc3C2)nc2ccc(Cl)cn12,-5%,25%,-20%[57.1 µM],?,12µM*
CCCCCCN1C2=NCCN2c2ccccc21,-3%,-3%,29%,nt,15µM*
COc1cccc(CN2C(=O)C(C)N(C(=O)c3ccccc3)c3ccccc32)c1 (stereo not given),-5%,-2%,10%,10µM*,?
COc1ccc(-n2cc(CNCc3cccnc3)c(-c3cccc(F)c3)n2)cc1,1%,-20%,5%,?,13µM*
O=C(CSCc1c(F)cccc1Cl)NCc1ccco1,-4%,-8%,-3%,61%,?
[O-][N+](=Cc1ccccc1)CC1(O)CCCCC1,nt,3%,nt,nt,nt
CC[C@@]12C(=O)N(c3cccc(F)c3)C(=O)N1[C@H](c1ccc(F)cc1)[C@@H]1C(=O)N(C3CCCCC3)C(=O)[C@@H]12,1%,3%,2%,?,-25%
CCCC(=O)C1=C(O)C(C(=O)OC)C(C)(C)CC1=Nc1ccc(N)cc1 (stereo not given),-1%,-5%,0%,?,?
CCOc1ccc(-c2cc3nc(C4CCN(C(=O)OC(C)(C)C)CC4)c(C(=O)Nc4c(C)cccc4C)cn3n2)cc1,nt,nt,5%,nt,nt
O=C(O)c1cc(Cl)ccc1-c1ccc(/C=C/c2cc(C(F)(F)F)[nH]c(=O)n2)o1,10%,4%,?,9.3µM*,9%
COc1ccc(-c2noc(CCC(=O)NC3CCCCC3)n2)cc1,-10%,-3%,-10%,12µM*,25%
COc1ccccc1Nc1ccc2c(O)cc(S(=O)(=O)O)cc2c1,nt,20µM*,nt,nt,nt
COc1ccc(NC(=O)C2CCCN(c3cc(C)nc4ncnn34)C2)cc1 (stereo not given),1%,11%,-4%,?,19%
Cc1ccc(C)c(C(=O)COC(=O)c2cc([N+](=O)[O-])ccc2N2CCOCC2)c1,nt,-18%,-1%,15µM*,?
NC[C@@H]1O[C@H](O[C@@H]2[C@H](O[C@@H]3O[C@H](CO)[C@@H](O)[C@@H]3O)[C@@H](O)[C@@H](N)C[C@H]2N)[C@@H](N)[C@H](O)[C@@H]1O,nt,nt,nt,-26%[12.8 µM],-11%[12.8 µM]
COc1cccc(C(=O)Nc2nnc(Cc3ccc(OC)c(OC)c3)s2)c1,-5%,-1%,5%,0%,12µM*
N=C1C(c2ccccc2)=C(O)CN1CCCO,nt,-3%,4%,15µM*,?

# Screening data (PubChem BioAssay)
